Shown are actives, neighbours in structure and some others; about 6.5% of the full set was active somewhere.
FMDV inh = antivirals against foot and mouth disease virus. Potency, µM (titrated, usually from 57.9 µM), for inactives: at the highest dose activity change, negative = inhibition, hits mostly inhibitors. FMDV antiviral cell-based qHTS. 410,000 compounds, 1.2% hits; calls by dose curve; tested in HEK293T cells; also: read-out not given here; potency is read from the fitted curve at half-maximal effect; nearly all actives have a fitted effect of over 45% in size
VACV Venus inh = inhibitors of vaccinia virus (Venus reporter). Potency, µM (highest dose often 36.5 µM), for the others: top-dose activity change, negative = inhibition, actives largely listed as inhibitors. 330,000 compounds, 0.46% hits. Vaccinia virus Venus reporter expression, fluorescence; calls by dose curve; tested in A549 cells; also: potency is read from the fitted curve at half-maximal effect; nearly all actives have a fitted effect of over 30% in size
HCMV antiviral = inhibitors of human cytomegalovirus | HFF cells, HCMV-luciferase reporter, 72 h; stronger effect = lower value | activity change, negative = inhibition, % at 57.5 µM | 410,000 compounds, 4.5% hits; in the data active = activity change below about -60%; inconclusive = no clear call, values can overlap the other calls; inactive = above about -39%
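Two compound doses tested in HFFs infected with HCMV-luciferase, MOI 1 PFU/cell, 72 h at 37C. Lysate luminescence read with OneGlo; data normalized against buffer-only and 10uM Salinomycin inhibitor controls.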
MARV entry inh = Marburg virus entry inhibition | 300,000 compounds, 1.8% hits | Potency, µM (titrated, usually from 37.8 µM), inactives show at the top dose activity change, negative = inhibition, hits mostly inhibitors | Marburg virus pseudotyped entry inhibition, cell reporter; calls by dose curve; tested in HEK293 cells; also: potency is read from the fitted curve at half-maximal effect
LASV entry inh = inhibitors of Lassa virus binding or cell entry; Lassa virus pseudotype entry inhibition, cell reporter; Potency, µM (top dose mostly 37.9 µM), without a hit: at the highest dose activity change, negative = inhibition, hits mostly inhibitors; 300,000 compounds, 1.2% hits; calls by dose curve; tested in HEK293 cells; also: potency is read from the fitted curve at half-maximal effect; nearly all actives have a fitted effect of over 50% in size
Vaccinia mCherry = inhibitors of vaccinia virus infection (mCherry reporter signal) | Vaccinia virus mCherry reporter infection, fluorescence | Potency, µM (titrated, usually from 36.5 µM), inactives show top-dose activity change, negative = inhibition, hits mostly inhibitors | 310,000 compounds, 0.63% hits | AID 720579; calls by dose curve; tested in A549 cells; also: potency is read from the fitted curve at half-maximal effect; nearly all actives have a fitted effect of over 35% in size
Numbers without * were called inactive; i = inactive; ? = inconclusive; . = no result shown; [ ] = remark or other dose. % is scaled to controls: 0 for no effect and ±100 for the full control effect.

SMILES	FMDV inh	VACV Venus inh	HCMV antiviral	MARV entry inh	LASV entry inh	Vaccinia mCherry
CC(C)(C)C(=O)Nc1nnc2n1CCS2	-11%	16%	-1	.	17%[46.1 µM]	20%
CCOC(=O)c1cc(C#N)c(N2CCN(C(=O)c3cccc(C(F)(F)F)c3)CC2)nc1C(F)(F)F	-39%	-2%	?	5µM*	1.8µM*	i
Cc1c(C(=O)NCc2ccccc2C(F)(F)F)sc(=O)n1Cc1ccccc1C#N	-22%	-1%	-62*	.	.	i
Cc1nc(-c2ccccc2)cc(N2CCCC2)n1	8%	.	5	-10%	5%	.
CCCc1[nH]nc2c1C(/C(C)=C/c1ccccc1)C(C#N)=C(N)O2 (stereo not given)	.	0%	-83*	?	-13%	-5%
CCOc1ccc(CCNC(=O)c2cccc(S(=O)(=O)N3CCCCC3)c2)cc1OCC	28µM*	-28%	-7	?	-24%	-22%
OC(c1ccc(F)c(F)c1)c1nc(-c2ccc3ccccc3c2)cs1 (stereo not given)	33%	-14%	14	.	.	-3%
Cc1cccc(C2(c3cccc(C)c3)CC2C(=O)Nc2ccc([N+](=O)[O-])cc2O)c1 (stereo not given)	?	?	-104*	13µM*	?	?
NC(=O)C1=C(c2ccccc2)c2ccccc2C1=O	32µM*	1%	-8	?	?	-1%
CCN(CC)CCNC(=O)c1ccc(NC(=O)C2CCN(c3ncnc4sc(C)c(C)c34)CC2)cc1	?	.	-71*	.	.	.
CCN(CC)CCNC(=O)c1ccc2c(=O)n3nc(Nc4ccccc4OC)sc3nc2c1	-10%	-21%	-101*	.	-3%[46.1 µM]	?
Nc1nc(-c2ccc(NC(=O)c3ccco3)cc2)cs1	-60%	?	15	5µM*	?	?
CCc1nnc(N/N=C/c2ccc(N3CCC(C)CC3)c([N+](=O)[O-])c2)n1N	2%	?	-19	?	?	10µM*
CCN1C(=O)c2ccccc2Sc2ccc(NC(=O)c3ccc(Cl)cc3)cc21	-16%	-12%	12	.	18%[46.1 µM]	-12%
COc1ccccc1CNC(=O)c1ccc(CSc2nc3ccncc3n2Cc2ccccc2C)cc1	-6%	-28%	-21	?	.	?
O=[N+]([O-])c1cnc(Sc2ccncn2)s1	40µM*	.	-99*	.	.	.
Nc1c2c(nc3sc4c(c13)CCCCC4)CCCC2	-5%	10µM*	-71*	?	?	?
CC(=O)OCCCNc1cc(SCc2ccco2)c2nonc2c1[N+](=O)[O-]	35µM*	?	10	13µM*	?	11µM*
CC(=O)c1ccc(N2CCN(S(=O)(=O)c3cc(-c4noc(C)n4)ccc3C)CC2)cc1	?	-17%	5	.	8%[46.1 µM]	-18%
Cc1cc(Cl)c2oc(C(=O)N3CCN(c4ccncc4)CC3)c(C)c2c1	-15%	?	-40	3.5µM*	?	-11%
Cc1ccc(S(=O)(=O)N2CCCCC2)cc1NC(=O)Cn1cnnn1	-15%	.	-6	.	.	.
COc1ccccc1N/C(N)=N/c1nc(CSc2ccc(C)cc2)cc(=O)[nH]1	?	-22%	?	?	-25%	?
C=CCCCCCCCCCCCc1ccco1	-5%	23%	.	.	.	i
COC(=O)c1ccc(S(=O)(=O)N2CCc3ccccc32)cc1	-12%	-3%	-15	2.5µM*	?	-14%
O=C(c1ccco1)N1CCC2(CCN(Cc3cc(C(F)(F)F)cc(C(F)(F)F)c3)CC2)CC1	-27%	.	.	.	.	.
SMILES	FMDV inh	VACV Venus inh	HCMV antiviral	MARV entry inh	LASV entry inh	Vaccinia mCherry
C=CC[C@@H]1C=C[C@@H](Oc2ccc(OC)cc2)[C@H](CO)O1	.	.	.	-15%[14.2 µM]	.	.
COc1ccc(CCNC(=O)c2cnn3c2NC(=C2CC2)C=C3C(F)F)cc1OC	.	-27%	.	.	.	-7%
COc1ccc(-n2cnc3ccccc32)cc1	.	0%	-74*	?	?	-18%
Cc1ccccc1Nc1c(-c2cccnc2)nc2ccc(Cl)cn12	-2%	?	-16	?	-27%[46.1 µM]	-13%
CCCCCOc1ccc(Cn2c(=O)oc3ccccc32)cc1	-25%	-17%	-12	8%[46.1 µM]	8%[46.1 µM]	-19%
C=CCN=c1scc(-c2ccc(F)cc2)n1/N=C/c1ccccn1	0%	-6%	-85*	?	?	-21%
Cc1nc2cc(NC(=O)[C@@H]3C[C@@H](Sc4ccccn4)CN3Cc3ccc(F)cc3F)ccc2s1	-5%	0%	.	.	.	-15%
CCOC(=O)c1c(NC(=O)C(Sc2ccccc2)c2ccccc2)sc(C(N)=O)c1C (stereo not given)	?	.	17	-30%	?	.
COCC1CCCN(Cc2ccc3c(c2)CN(C(=O)c2ccc(-n4cccn4)cc2)CCO3)C1 (stereo not given)	-5%	4%	.	.	.	-12%
CC1CCCCN1Cc1nc2c(c(=O)n(C)c(=O)n2C)n1CCc1ccccc1 (stereo not given)	-28%	25%	-67*	-6%	-13%	.
COc1ccc(C(=O)O/N=C(\N)c2ccccn2)c(OC)c1	-57%	-17%	-75*	?	?	-3%
COc1ccc(-c2nc(NC(=O)C3CC(=O)N(c4ccc5c(c4)OCCO5)C3)sc2C)cc1 (stereo not given)	?	?	-96*	?	?	?
Fc1ccc(NC(=S)Nc2cc(-c3ccccc3)[nH]n2)cc1Cl	-13%	-9%	-32	?	?	-13%
O=C(CCCc1ccccc1)Nc1cccc(C(=O)O)c1	14µM*	0%	41	2.5µM*	?	i
O=C(CSc1nnc(-c2cc3ccccc3cc2O)n1Cc1ccco1)c1ccc(F)cc1	-14%	.	?	?	23µM*	.
CNc1nc2c(c(=O)n(C)c(=O)n2C)n1Cc1ccccc1	?	.	-65*	?	-16%	.
COCCn1c(=O)c(-c2ccc(Cl)cc2)nc2cnc(Oc3cccc(Cl)c3)nc21	-14%	.	.	.	.	.
CC(=O)NC(c1cccc([N+](=O)[O-])c1)c1ccc2cccnc2c1O (stereo not given)	-26%	?	-102*	?	?	?
Cn1nc([N+](=O)[O-])nc1Oc1ccc2ccccc2c1	-6%	.	-65*	-7%	0%	.

Screening results deposited in PubChem by National Center for Advancing Translational Sciences (NCATS).
